Experimental data reported in the supplement of paper PMC10849652.
About 8,800 targets were measured; listed, in parts, are those with a hit and a random draw of the rest. About 0.5% of all pairs of compound and target were hits. A number with no mark means an inactive call.

Tests used:
Assay in all cases: log2 fold change, soluble protein after heating vs DMSO (PISA); higher = thermal stabilisation; K562 lysate, 10 uM; active = over 0.2 and 3.5 SD of the protein, either way, in both replicates (recomputed)
[1] = compound: CN1CC[C@H](c2c(O)cc(O)c3c(=O)cc(-c4ccccc4Cl)oc23)[C@H](O)C1 [alvocidib]
In short: (§1)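 To prepare the extract, K562 pellets were dounce-homogenised in PBS pH 7.4 with 1 mM MgCl2, giving crude material at 1 mg/mL protein. This was treated with 10 μM compound for 30 min, then heated in aliquots for 3 min over 48°C-58°C before pooling and addition of NP-40 to 0.5% at 4°C. Centrifugation at 21,000xg for 90 min left soluble protein in the supernatant, which TMTpro 16plex LC-MS/MS quantified with equalised channel sums. Results are log-two fold changes in thermal stability compared with solvent controls, from duplicates.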

[2] = compound: CN1CCc2c(c3ccccc3n2Cc2ccc(C(=O)NO)cc2)C1 [Tubastatin A]
In short: as §1

[3] = compound: CNC(=O)C1=CC=CC=C1NC2=NC(=NC=C2Cl)NC3=C(C=C(C=C3)N4CCOCC4)OC
In short: as §1

[4] = compound: CNC(=O)c1ccc(Nc2ncc(C(F)(F)F)c(NCc3nccnc3N(C)S(C)(=O)=O)n2)cc1 [defactinib]
In short: as §1

[5] = compound: CNc1nc(-c2ccc3c(N)n[nH]c3c2)cc(N2C[C@@H](C(=O)NC3CCCCC3)CC[C@H]2C)n1
In short: as §1

[6] = compound: COC(=O)N[C@@H](C)CNc1nccc(-c2cn(C(C)C)nc2-c2cc(Cl)cc(NS(C)(=O)=O)c2F)n1 [encorafenib]
In short: as §1

[7] = compound: COC(=O)[C@H](CCSC)NC(=O)C1=C(C=C(C=C1)NC[C@H](CS)N)C2=CC=CC=C2
In short: as §1

[8] = compound: COc1cc(Nc2ncc3c(n2)-c2ccc(Cl)cc2C(c2c(F)cccc2OC)=NC3)ccc1C(=O)O [alisertib]
In short: as §1

[9] = compound: COc1cc2nc(-c3cc(F)ccc3O)nc(N[C@@H]3CNC[C@H]3C(C)(C)O)c2cc1OC
In short: as §1

[10] = compound: COc1cc2ncnc(Nc3ccc(F)c(Cl)c3)c2cc1OCCCN1CCOCC1 [gefitinib]
In short: as §1

[11] = compound: CS(=O)(=O)CCNCc1ccc(-c2ccc3ncnc(Nc4ccc(OCc5cccc(F)c5)c(Cl)c4)c3c2)o1 [lapatinib]
In short: as §1

[12] = compound: CS(=O)(=O)N1CCN(Cc2cc3nc(-c4cccc5[nH]ncc45)nc(N4CCOCC4)c3s2)CC1 [pictilisib]
In short: as §1

[13] = compound: C[C@@H](Oc1cc(-c2cnn(C3CCNCC3)c2)cnc1N)c1c(Cl)ccc(F)c1Cl [crizotinib]
In short: as §1

[14] = compound: C[C@H](C1=CC=C(C=C1)C(=O)NC2=C3C=CNC3=NC=C2)N
In short: as §1

[15] = compound: C[C@H](Nc1ncnc2nc[nH]c12)c1cc2cccc(Cl)c2c(=O)n1-c1ccccc1 [duvelisib]
In short: as §1

[16] = compound: Cc1cc(Nc2cc(CN3CCOCC3)c3nc(C)c(Cc4ccc(Cl)cc4F)n3n2)n[nH]1 [gandotinib]
In short: as §1

[17] = compound: Cc1cc(Nc2cc(N3CCN(C)CC3)nc(Sc3ccc(NC(=O)C4CC4)cc3)n2)n[nH]1 [tozasertib]
In short: as §1

[18] = compound: Cc1ccc(-n2nc(C(C)(C)C)cc2NC(=O)Nc2ccc(OCCN3CCOCC3)c3ccccc23)cc1 [doramapimod]
In short: as §1

[19] = compound: Cc1ccc(NC(=O)c2ccc(CN3CC[C@H](N(C)C)C3)c(C(F)(F)F)c2)cc1Nc1nccc(-c2cncnc2)n1 [bafetinib]
In short: as §1

[20] = compound: Cc1cccc(CC(=O)N2CCc3c2ccc(-c2cn(C)c4ncnc(N)c24)c3F)n1
In short: as §1

UniProt P30419, sequence (P30419 whole entry, looked up): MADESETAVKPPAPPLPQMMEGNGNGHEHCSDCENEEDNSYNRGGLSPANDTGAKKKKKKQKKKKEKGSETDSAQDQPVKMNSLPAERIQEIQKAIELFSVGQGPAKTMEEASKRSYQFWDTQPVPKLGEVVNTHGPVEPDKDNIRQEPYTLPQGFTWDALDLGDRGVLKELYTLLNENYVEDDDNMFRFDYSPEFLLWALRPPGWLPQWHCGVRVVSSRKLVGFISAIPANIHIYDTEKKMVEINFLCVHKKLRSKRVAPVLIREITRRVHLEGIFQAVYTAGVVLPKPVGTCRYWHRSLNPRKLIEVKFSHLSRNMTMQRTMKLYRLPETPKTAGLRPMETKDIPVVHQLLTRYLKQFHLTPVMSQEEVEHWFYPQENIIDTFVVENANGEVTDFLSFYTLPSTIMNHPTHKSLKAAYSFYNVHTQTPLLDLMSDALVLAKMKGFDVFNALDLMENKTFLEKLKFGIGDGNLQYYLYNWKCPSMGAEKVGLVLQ
UniProt O00221, sequence (O00221 whole entry, looked up): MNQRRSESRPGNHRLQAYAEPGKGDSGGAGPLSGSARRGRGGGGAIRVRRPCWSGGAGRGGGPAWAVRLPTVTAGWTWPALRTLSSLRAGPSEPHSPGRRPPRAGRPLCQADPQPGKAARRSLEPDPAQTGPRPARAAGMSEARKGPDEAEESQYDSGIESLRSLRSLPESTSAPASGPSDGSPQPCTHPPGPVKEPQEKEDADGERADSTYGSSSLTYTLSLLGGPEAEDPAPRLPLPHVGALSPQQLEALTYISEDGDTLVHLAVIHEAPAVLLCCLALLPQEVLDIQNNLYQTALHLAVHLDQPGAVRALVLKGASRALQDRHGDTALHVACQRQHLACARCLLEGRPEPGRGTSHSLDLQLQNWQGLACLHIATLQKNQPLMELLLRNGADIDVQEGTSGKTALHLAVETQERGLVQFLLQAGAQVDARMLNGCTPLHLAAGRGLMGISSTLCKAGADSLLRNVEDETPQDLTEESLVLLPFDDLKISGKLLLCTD
UniProt Q9UBD5, sequence (Q9UBD5 whole entry, looked up): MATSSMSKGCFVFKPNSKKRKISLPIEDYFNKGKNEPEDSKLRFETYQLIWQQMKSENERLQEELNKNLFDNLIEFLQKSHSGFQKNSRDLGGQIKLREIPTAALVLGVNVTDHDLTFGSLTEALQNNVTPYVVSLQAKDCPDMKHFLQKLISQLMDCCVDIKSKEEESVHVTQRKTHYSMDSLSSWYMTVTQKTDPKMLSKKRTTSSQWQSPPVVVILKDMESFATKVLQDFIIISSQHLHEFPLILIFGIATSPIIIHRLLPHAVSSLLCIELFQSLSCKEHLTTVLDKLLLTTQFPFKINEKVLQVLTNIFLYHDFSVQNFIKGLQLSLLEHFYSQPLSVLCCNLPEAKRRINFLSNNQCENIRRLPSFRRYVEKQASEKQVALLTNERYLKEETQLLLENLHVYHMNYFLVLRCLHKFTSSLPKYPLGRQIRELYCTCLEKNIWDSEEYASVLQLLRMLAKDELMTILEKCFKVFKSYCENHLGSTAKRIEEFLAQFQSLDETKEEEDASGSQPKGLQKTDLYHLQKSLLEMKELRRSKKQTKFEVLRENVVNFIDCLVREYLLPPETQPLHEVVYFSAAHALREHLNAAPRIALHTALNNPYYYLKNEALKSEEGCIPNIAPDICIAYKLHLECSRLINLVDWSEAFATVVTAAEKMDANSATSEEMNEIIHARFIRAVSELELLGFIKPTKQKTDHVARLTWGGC
UniProt P52179, sequence (P52179 whole entry, looked up): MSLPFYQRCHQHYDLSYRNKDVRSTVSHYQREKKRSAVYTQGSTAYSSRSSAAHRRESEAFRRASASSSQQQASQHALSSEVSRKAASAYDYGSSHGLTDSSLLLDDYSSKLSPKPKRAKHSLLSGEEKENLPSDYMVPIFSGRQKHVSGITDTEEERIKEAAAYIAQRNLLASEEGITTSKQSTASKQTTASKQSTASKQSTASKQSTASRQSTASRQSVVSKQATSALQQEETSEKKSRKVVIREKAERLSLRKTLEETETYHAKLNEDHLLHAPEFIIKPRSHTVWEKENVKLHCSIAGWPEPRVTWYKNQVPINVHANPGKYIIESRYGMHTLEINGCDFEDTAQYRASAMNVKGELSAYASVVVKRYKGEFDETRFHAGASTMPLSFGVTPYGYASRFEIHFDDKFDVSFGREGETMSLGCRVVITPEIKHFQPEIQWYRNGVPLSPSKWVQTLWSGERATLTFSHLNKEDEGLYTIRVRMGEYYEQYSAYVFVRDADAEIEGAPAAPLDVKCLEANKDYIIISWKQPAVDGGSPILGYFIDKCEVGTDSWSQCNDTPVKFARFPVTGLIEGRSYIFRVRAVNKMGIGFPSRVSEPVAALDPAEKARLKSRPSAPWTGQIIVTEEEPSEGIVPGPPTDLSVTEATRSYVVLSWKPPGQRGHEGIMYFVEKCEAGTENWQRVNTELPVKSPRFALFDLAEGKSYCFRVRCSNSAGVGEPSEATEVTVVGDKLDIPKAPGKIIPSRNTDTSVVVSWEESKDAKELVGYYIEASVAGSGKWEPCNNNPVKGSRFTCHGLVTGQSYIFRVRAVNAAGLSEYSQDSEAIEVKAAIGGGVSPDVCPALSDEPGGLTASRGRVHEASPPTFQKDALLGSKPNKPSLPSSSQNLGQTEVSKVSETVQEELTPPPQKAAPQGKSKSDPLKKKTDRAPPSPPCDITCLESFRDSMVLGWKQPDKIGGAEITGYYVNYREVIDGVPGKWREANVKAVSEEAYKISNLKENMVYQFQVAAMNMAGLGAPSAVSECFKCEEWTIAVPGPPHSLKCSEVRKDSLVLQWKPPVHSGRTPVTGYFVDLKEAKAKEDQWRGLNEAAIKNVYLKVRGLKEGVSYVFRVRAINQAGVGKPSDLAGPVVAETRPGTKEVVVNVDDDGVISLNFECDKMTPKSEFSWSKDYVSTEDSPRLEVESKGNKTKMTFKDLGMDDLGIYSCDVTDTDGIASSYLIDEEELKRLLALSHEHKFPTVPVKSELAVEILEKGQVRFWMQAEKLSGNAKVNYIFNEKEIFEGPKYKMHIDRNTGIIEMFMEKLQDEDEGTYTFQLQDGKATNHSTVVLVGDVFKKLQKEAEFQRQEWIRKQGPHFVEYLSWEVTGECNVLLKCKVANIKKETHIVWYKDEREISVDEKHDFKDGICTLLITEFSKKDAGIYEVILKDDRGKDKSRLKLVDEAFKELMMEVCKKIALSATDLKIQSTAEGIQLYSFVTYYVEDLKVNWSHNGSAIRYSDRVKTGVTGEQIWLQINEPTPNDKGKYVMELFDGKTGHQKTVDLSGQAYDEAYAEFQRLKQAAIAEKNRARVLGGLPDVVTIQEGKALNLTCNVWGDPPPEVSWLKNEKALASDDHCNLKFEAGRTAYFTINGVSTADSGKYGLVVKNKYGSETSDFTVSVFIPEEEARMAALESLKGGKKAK
UniProt Q9NPF4, sequence (Q9NPF4 whole entry, looked up): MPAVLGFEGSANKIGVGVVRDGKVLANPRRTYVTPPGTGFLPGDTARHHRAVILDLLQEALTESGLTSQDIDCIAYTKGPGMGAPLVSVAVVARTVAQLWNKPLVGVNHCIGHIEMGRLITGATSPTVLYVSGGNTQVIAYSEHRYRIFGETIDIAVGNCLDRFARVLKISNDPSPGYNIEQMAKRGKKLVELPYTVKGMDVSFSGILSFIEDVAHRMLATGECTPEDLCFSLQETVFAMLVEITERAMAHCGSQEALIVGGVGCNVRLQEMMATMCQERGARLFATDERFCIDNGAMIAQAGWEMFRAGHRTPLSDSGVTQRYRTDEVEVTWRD
UniProt Q9NZJ9, sequence (Q9NZJ9 whole entry, looked up): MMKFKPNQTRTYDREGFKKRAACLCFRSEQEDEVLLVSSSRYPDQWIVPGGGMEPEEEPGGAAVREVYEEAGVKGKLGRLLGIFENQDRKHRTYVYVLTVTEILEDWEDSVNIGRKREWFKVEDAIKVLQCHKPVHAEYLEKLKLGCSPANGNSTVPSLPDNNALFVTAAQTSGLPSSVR

| Target | log2 fold change [1] | log2 fold change [2] | log2 fold change [3] | log2 fold change [4] | log2 fold change [5] | log2 fold change [6] | log2 fold change [7] | log2 fold change [8] | log2 fold change [9] | log2 fold change [10] | log2 fold change [11] | log2 fold change [12] | log2 fold change [13] | log2 fold change [14] | log2 fold change [15] | log2 fold change [16] | log2 fold change [17] | log2 fold change [18] | log2 fold change [19] | log2 fold change [20] |
| --- | --- | --- | --- | --- | --- | --- | --- | --- | --- | --- | --- | --- | --- | --- | --- | --- | --- | --- | --- | --- |
| ORC3 isoform 2 (UniProt Q9UBD5) | 0.006 | -0.155 | 0.007 | 0.022 | 0.035 | 0.02 | 0.15 | 0.001 | -0.009 | -0.019 | -0.014 | -0.011 | -0.119 | -0.008 | -0.025 | -0.097 | -0.024 | -0.009 | -0.046 | 0.001 |
| NFKBIE (UniProt O00221) | -0.068 | 0.029 | 0.055 | 0.054 | 0.013 | 0.038 | -0.14 | 0.047 | -0.03 | 0.014 | 0.03 | 0.002 | -0.027 | 0.066 | 0.03 | -0.02 | 0.07 | 0.031 | 0.012 | 0.096 |
| NUDT4 isoform 2 (UniProt Q9NZJ9) | -0.001 | -0.101 | 0.01 | -0.07 | 0.073 | 0.025 | -0.129 | 0.012 | 0.003 | -0.023 | -0.002 | 0.006 | -0.018 | -0.055 | -0.013 | 0.061 | 0.065 | -0.009 | -0.006 | 0.011 |
| MVB12A (UniProt Q96EY5) | -0.019 | -0.221 | -0.009 | 0.056 | 0.037 | -0.015 | -0.012 | -0.011 | -0.035 | -0.055 | 0.012 | -0.027 | -0.025 | 0 | -0.04 | -0.031 | -0.046 | 0.012 | -0.015 | -0.031 |
| MRPL58 (UniProt Q14197) | 0 | -0.065 | 0.027 | -0.045 | 0.033 | 0.011 | -0.078 | -0.021 | -0.02 | -0.04 | 0.035 | -0.034 | -0.063 | 0.365 (active) | -0.034 | -0.009 | 0.045 | -0.026 | -0.03 | -0.119 |
| NMT1 (UniProt P30419) | 0.021 | 0.001 | 0.001 | 0.031 | 0.011 | -0.001 | 0.087 | -0.005 | 0.007 | -0.006 | 0.02 | 0.005 | -0.006 | 0.016 | -0.023 | -0.021 | 0.012 | -0.015 | 0.09 | -0.034 |
| OSGEP (UniProt Q9NPF4) | -0.062 | 0 | -0.047 | 0 | 0.03 | -0.008 | 0.016 | 0.045 | 0.007 | -0.032 | -0.011 | -0.025 | -0.006 | -0.07 | -0.037 | -0.024 | 0.043 | -0.035 | -0.008 | 0.033 |
| MYOM1 (UniProt P52179) | 0.039 | -0.033 | -0.092 | 0.194 | 0.139 | 0.065 | -0.011 | 0.215 | -0.06 | 0.026 | 0.099 | 0.009 | 0.054 | -0.082 | -0.02 | 0.065 | -0.137 | -0.436 | -0.252 | 0.05 |
